Measurements: PubChem BioAssay (NCATS)
Results filed as inconclusive are left out. The source made the active and inactive calls. Calls come from the whole dose curve; as a rule, active = well fitted curve in the direction sought with a large enough effect; inconclusive = small, poorly fitted or top-dose-only effect, or another doubt; inactive = no such curve, though single readings can be large; an effect the other way counts as inactive or inconclusive.

Tests used:
[1] = qHTS of pediatric cancer cell lines to identify multiple opportunities for drug repurposing: Primary screen for TC32 cells (AID 1347089); note: nearly all actives have a fitted effect of over 60% in size; note: potency is the fitted concentration of half-maximal effect
Outline: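 In the primary qHTS, MIPE compounds were tested at 11 concentrations (0.78 nM to 46 µM) and NPC compounds at 8 (0.59 nM to 46 µM) on TC32 cells for 48 h. CellTiter-Glo luminescence gave viability.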

[2] = qHTS of pediatric cancer cell lines to identify multiple opportunities for drug repurposing: Primary screen for SK-N-MC cells (AID 1347093); note: potency is the fitted concentration of half-maximal effect
Outline: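 Metabolically active cells were quantified by ATP-dependent luminescence (CellTiter-Glo, 15 min at room temperature) following 48 h treatment. Cells had been plated at 500-1,000 per well and settled for 5 h beforehand.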

[3] = qHTS of pediatric cancer cell lines to identify multiple opportunities for drug repurposing: Primary screen for BT-37 cells (AID 1347094); note: potency is the fitted concentration of half-maximal effect
Outline: (§1)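 Cells plated at 500-1,000/well in growth medium, compounds added after 5 h. MIPE tested at 11 points (from 0.78 nM), NPC at 8 points (from 0.59 nM). CellTiter-Glo luminescence after 48 h; concentration-response curves from primary screen.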

[4] = qHTS of pediatric cancer cell lines to identify multiple opportunities for drug repurposing: Primary screen for NB-EBc1 cells (AID 1347095); note: potency is the fitted concentration of half-maximal effect
Outline: as §1

[5] = qHTS of pediatric cancer cell lines to identify multiple opportunities for drug repurposing: Primary screen for U-2 OS cells (AID 1347096); note: nearly all actives have a fitted effect of over 50% in size
Outline: (§2)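 Cells (500-1,000/well) rested 5 h, then received compounds for 48 h; metabolically active cells were measured by CellTiter-Glo luminescence. Final concentrations spanned up to 46 µM (MIPE, 11-point) or 0.59 nM-46 µM (NPC, 8-point) in primary screens, 11-point in follow-ups.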

[6] = qHTS of pediatric cancer cell lines to identify multiple opportunities for drug repurposing: Primary screen for BT-12 cells (AID 1347101); note: potency is the fitted concentration of half-maximal effect; nearly all actives have a fitted effect of over 25% in size
Outline: as §2

[7] = qHTS of pediatric cancer cell lines to identify multiple opportunities for drug repurposing: Primary screen for SJ-GBM2 cells (AID 1347091); note: potency is the fitted concentration of half-maximal effect
Outline: (§3)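 Cell viability, CellTiter-Glo luminescence; 500-1,000 cells/well, 8- or 11-point titration, 48 h compound exposure at 37 degrees C, 5% CO2. Controls: DMSO neutral, bortezomib 2.3 µM final as positive.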

[8] = qHTS of pediatric cancer cell lines to identify multiple opportunities for drug repurposing: Primary screen for Saos-2 cells (AID 1347097); note: nearly all actives have a fitted effect of over 40% in size; note: potency is the fitted concentration of half-maximal effect
Outline: as §1

[9] = qHTS of pediatric cancer cell lines to identify multiple opportunities for drug repurposing: Primary screen for LAN-5 cells (AID 1347100); note: potency is the fitted concentration of half-maximal effect
Outline: as §2

[10] = qHTS of pediatric cancer cell lines to identify multiple opportunities for drug repurposing: Primary screen for Rh18 cells (AID 1347102); note: nearly all actives have a fitted effect of over 65% in size; note: potency is the fitted concentration of half-maximal effect
Outline: as §2

[11] = qHTS of pediatric cancer cell lines to identify multiple opportunities for drug repurposing: Primary screen for OHS-50 cells (AID 1347103); note: potency is the fitted concentration of half-maximal effect; nearly all actives have a fitted effect of over 40% in size
Outline: as §2

[12] = qHTS of pediatric cancer cell lines to identify multiple opportunities for drug repurposing: Primary screen for RD cells (AID 1347104); note: nearly all actives have a fitted effect of over 55% in size; note: potency is the fitted concentration of half-maximal effect
Outline: as §1

[13] = qHTS of pediatric cancer cell lines to identify multiple opportunities for drug repurposing: Primary screen for SK-N-SH cells (AID 1347098); note: potency is the fitted concentration of half-maximal effect; nearly all actives have a fitted effect of over 65% in size
Outline: as §2

[14] = qHTS of pediatric cancer cell lines to identify multiple opportunities for drug repurposing: Primary screen for DAOY cells (AID 1347090); note: nearly all actives have a fitted effect of over 55% in size; note: potency is the fitted concentration of half-maximal effect
Outline: as §3

[15] = qHTS of pediatric cancer cell lines to identify multiple opportunities for drug repurposing: Primary screen for NB1643 cells (AID 1347099); note: nearly all actives have a fitted effect of over 50% in size; note: potency is the fitted concentration of half-maximal effect
Outline: as §1

[16] = qHTS of pediatric cancer cell lines to identify multiple opportunities for drug repurposing: Primary screen for A673 cells (AID 1347092); note: nearly all actives have a fitted effect of over 45% in size
Outline: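 48 h compound exposure, A673, 500-1,000 cells/well, 37 degrees C/5% CO2. MIPE: 11-point, 0.78 nM-46 µM; NPC: 8-point, 0.59 nM-46 µM (final). Readout CellTiter-Glo luminescence after 15 min RT.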

Measured: Potency

COc1c(C)c2c(c(O)c1C/C=C(\C)CCC(=O)O)C(=O)OC2
active: [1] 0.664 µM | [2] 0.0841 µM | [3] 0.389 µM | [4] 29.9 µM | [6] 0.692 µM
inactive: [5]

CC(C)(C)CC(C)(C)c1ccc(OCCOCC[N+](C)(C)Cc2ccccc2)cc1
active: [7] 21.1 µM | [2] 5.96 µM | [3] 13.8 µM | [8] 13.3 µM | [9] 21.1 µM | [6] 8.71 µM | [10] 10.6 µM | [11] 6.17 µM | [12] 26.6 µM

CC(C)=CCC1C(=O)N(c2ccccc2)N(c2ccccc2)C1=O
inactive: [1] | [3] | [5] | [12]
active: [4] 21.1 µM | [9] 29.9 µM

CCCCOc1ccc(C(=O)CCN2CCCCC2)cc1
active: [4] 21.1 µM | [8] 23.7 µM
inactive: [1] | [5]

CC(=O)N/N=C/c1ccc([N+](=O)[O-])o1
inactive: [7] | [5]

COc1ccc(/C=C/C(=O)c2ccc(OC)cc2OC)cc1
inactive: [1] | [5]
active: [8] 10.6 µM | [13] 19.4 µM | [9] 21.1 µM

CCN(CC)CCOc1ccc(C(O)(Cc2ccc(Cl)cc2)c2ccc(C)cc2)cc1 (stereo unspecified)
active: [2] 21.1 µM | [8] 16.8 µM | [9] 21.1 µM | [6] 11 µM | [10] 23.7 µM | [11] 15.5 µM | [12] 21.1 µM

CCOc1ccc(Cc2nccc3cc(OCC)c(OCC)cc23)cc1OCC
active: [14] 21.1 µM | [6] 6.17 µM | [11] 7.77 µM
inactive: [7]

Oc1c(I)cc(I)c2cccnc12
active: [7] 13.3 µM
inactive: [5] | [10]

CN1CCCC(CC2c3ccccc3Sc3ccccc32)C1 (stereo unspecified)
active: [2] 23.7 µM | [9] 23.7 µM | [6] 19.5 µM | [11] 24.6 µM
inactive: [14] | [4] | [5] | [15]

C/C=C(/C(=C/C)c1ccc(O)cc1)c1ccc(O)cc1
inactive: [1] | [3] | [5] | [9]
active: [2] 8.41 µM | [4] 18.8 µM | [8] 21.1 µM | [11] 21.9 µM

CC(=O)N(O)CCCCCNC(=O)CCC(=O)N(O)CCCCCNC(=O)CCC(=O)N(O)CCCCCN
active: [14] 8.41 µM | [3] 12.3 µM | [6] 12.3 µM | [11] 13.8 µM
inactive: [16] | [5] | [8]

COc1ccc(CN2CCN(C(c3ccc(F)cc3)c3ccc(F)cc3)CC2)c(OC)c1OC
inactive: [15]
active: [11] 13.8 µM

Oc1ccc(Cl)cc1Sc1cc(Cl)ccc1O
active: [14] 21.1 µM | [7] 13.3 µM | [3] 21.9 µM | [4] 15 µM | [8] 15 µM | [15] 18.8 µM | [9] 18.8 µM | [6] 19.5 µM | [12] 23.7 µM
inactive: [5]
